# According to PubChem BioAssay (Tox21):
# A number with no mark means an inactive call. Records with an inconclusive call do not appear. Where a call stands in place of a potency, no number is given. Calls of active or inactive are those of the source. Unless noted, calls come from the whole dose curve.
# Columns and labels:
# [1] = Nuclear factor erythroid 2-related factor 2/antioxidant responsive element (Nrf2/ARE) small molecule agonists: qHTS cell viability counter screen in human keratinocytes (AID 1919968; active = well fitted curve in the direction sought with a large enough effect in the repeat runs; an effect the other way counts as inactive or inconclusive; note: nearly all actives have a fitted effect of over 55% in size)
# Outline: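 Stably transfected HaCaT (KeratinoSens), 1,500/well. Test agents in DMSO were applied for 23 h, 37 C/5% CO2. CellTiter-Fluor was incubated 1 h before the fluorescence read.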
# [2] = Nuclear factor erythroid 2-related factor 2/antioxidant responsive element (Nrf2/ARE) small molecule agonists: luciferase reporter gene qHTS assay in human keratinocytes (AID 1919969); note: nearly all actives have a fitted effect of over 35% in size
# [3] = target: Gonadotropin-releasing hormone receptor (Homo sapiens) (UniProt P30968); assay: Human gonadotropin-releasing hormone receptor (GnRHR) small molecule agonists, calcium flux assay in GnRHR-HEK293 cells (AID 1920063); note: nearly all actives have a fitted effect of over 35% in size
# Outline: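 Stable human GnRHR HEK293 line. 18 h plating, then calcium dye for 1 h at 37 C. Agonist-mode compound addition from DMSO stocks; fluorescence monitored 3 min.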
# [4] = target: KiSS-1 receptor (Homo sapiens) (UniProt Q969F8); assay: Human kisspeptin (KISS1R) small molecule agonists, calcium flux assay in KISS1R-HEK293 cells (AID 1920064; active = well fitted curve in the direction sought with a large enough effect in the repeat runs; an effect the other way counts as inactive or inconclusive)
# Outline: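 After overnight (18 h) culture at 37 C/5% CO2, human KISS1R-HEK293 cells received calcium dye for 1 h, then test compound; emission at 540 nm (excitation 480 nm) was tracked for 3 min.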
# [5] = G protein-coupled receptor (GPCR) small molecule agonists, calcium flux assay: HEK293 wild type cell line counter screen (AID 1920065)
# Outline: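 Following 18 h incubation at 37 C/5% CO2, plates got calcium dye for 1 h; compounds, ATP or DMSO were then pinned in and fluorescence followed kinetically (480/540 nm).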
# [6] = p53 small molecule agonists, cell-based qHTS assay with human liver microsomes: qHTS cell viability counter screen (AID 1963579); note: nearly all actives have a fitted effect of over 45% in size
# Outline: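 Metabolically activated exposure: compounds, human liver microsomes and NADPH (0.5 mg/mL final apiece) were added to p53RE-bla cells seeded 5 h earlier, left 16 h at 37 C, and then assessed for viability by CellTiter-Glo luminescence.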
# [7] = p53 small molecule agonists, cell-based qHTS assay with rat liver microsomes: qHTS cell viability counter screen (AID 1963580); note: nearly all actives have a fitted effect of over 45% in size
# Outline: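 Cytotoxicity counter screen: intracellular ATP measured by CellTiter-Glo luminescence in the same wells as the beta-lactamase reporter read, on HCT-116 p53RE-bla cells exposed 16 h at 37 C to compounds with rat liver microsomes and NADPH, each 0.5 mg/mL final.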
# [8] = p53 small molecule agonists, cell-based qHTS assay: qHTS cell viability counter screen (AID 1963581); note: nearly all actives have a fitted effect of over 45% in size
# Outline: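 qHTS counter screen: 16 h compound exposure at 37 C of p53RE-bla HCT-116 cells (4,000 per well, seeded 5 h prior), cell viability by ATP luminescence.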
# [9] = target: 5-hydroxytryptamine receptor 2A (Homo sapiens) (UniProt P28223); assay: 5-hydroxytryptamine receptor 2A (HTR2A) small molecule antagonists, cell-based qHTS assay (AID 1963586); note: nearly all actives have a fitted effect of over 45% in size
# Outline: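 CHO cells stably expressing human HTR2A were plated for 18 h at 37 C, then loaded with calcium dye for 1 h. Compounds were preincubated 5 min at room temperature before DOI (4 nM solution) was added. Kinetic fluorescence was read for 3 min.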
# [10] = target: 5-hydroxytryptamine receptor 2A (Homo sapiens) (UniProt P28223); assay: 5-hydroxytryptamine receptor 2A (HTR2A) small molecule agonists, cell-based qHTS assay (AID 1963587); note: nearly all actives have a fitted effect of over 30% in size
# Outline: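 CHO cells stably expressing human HTR2A, plated 18 h, loaded with calcium dye 1 h at 37 C. Agonist mode: compounds added and intracellular calcium fluorescence recorded kinetically for 2 min at 1 sec intervals.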
# [11] = target: Muscarinic acetylcholine receptor M1 (Homo sapiens) (UniProt P11229); assay: Cholinergic receptor muscarinic 1 (CHRM1) small molecule antagonists, cell-based qHTS assay (AID 1963588); note: nearly all actives have a fitted effect of over 40% in size; note: potency is the fitted concentration of half-maximal effect
# Outline: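 Compounds were tested at 15 concentrations in three independent runs. Dye-loaded CHRM1-CHO cells were exposed 5 min at room temperature before stimulation by acetylcholine added at 50nM. Intracellular calcium was read kinetically on FDSS for 3 min.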
# [12] = cAMP Responsive Elements (CRE) small molecule agonists, cell-based qHTS assay (AID 1963590)
# Outline: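 Test agents in DMSO were incubated 3 h at 37 C/5% CO2 with CRE-bla HEK 293T cells seeded 18 h earlier; LiveBLAzer B/G FRET substrate was added and read after 2 h at room temperature.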
# [13] = cAMP Responsive Elements (CRE) small molecule antagonists, cell-based qHTS assay (AID 1963591; active = well fitted inhibition curve with a large enough effect in the signal ratio in the repeat runs, not every such curve was filed as active; the % refers to the signal ratio)
# Outline: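 Reporter line CRE-bla HEK 293T in dialyzed-FBS DMEM; cells preincubated 18 h, treated 3 h with compound plus NKH477 (0.25 uM final); LiveBLAzer FRET, 2 h RT.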
# [14] = target: Beta-2 adrenergic receptor (Homo sapiens) (UniProt P07550); assay: Adrenergic beta2 receptor (ADRB2) small molecule antagonists, cell-based qHTS assay (AID 1963592); note: series mostly up to about 92 µM; nearly all actives have a fitted effect of over 50% in size
# Outline: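 Assay format: CHO-ADRB2 cells, 18-20hr seeding at 37C/5% CO2, then compound plus 1nM isoproterenol agonist mix for 0.5hr RT. Homogeneous time-resolved fluorescence cAMP detection after 1hr, expressed as 665/615 nm ratio.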
# [15] = target: D(2) dopamine receptor (Homo sapiens) (UniProt P14416); assay: Dopamine D2 receptor (DRD2) small molecule agonists, cell-based qHTS assay (AID 1963594); note: nearly all actives have a fitted effect of over 35% in size
# Outline: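 HEK293 cells stably expressing human DRD2, pre-treated with PDE inhibitor Ro20-1724 (0.1 mM final) and compound 10 min at room temperature, then stimulated with NKH477 (200nM […]) for 30 min. cAMP read by HTRF (665/620 nm).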
# [16] = target: Muscarinic acetylcholine receptor M1 (Homo sapiens) (UniProt P11229); assay: Cholinergic receptor muscarinic 1 (CHRM1) small molecule agonists, cell-based qHTS assay (AID 1963589); note: nearly all actives have a fitted effect of over 35% in size
# Outline: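 Kinetic fluorescence (1 s intervals) of calcium-sensitive dye in human M1 CHO cells after compound addition; cells pre-incubated 18 h at 37 C/5% CO2 and dye-loaded 1 h.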
# [17] = target: Beta-2 adrenergic receptor (Homo sapiens) (UniProt P07550); assay: Adrenergic beta2 receptor (ADRB2) small molecule agonists, cell-based qHTS assay (AID 1963593);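 note: CHO cells stably overexpressing human ADRB2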
# Outline: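 CHO cells stably over-expressing ADRB2 were plated overnight at 37C, then dosed with compounds plus a stimulation mix containing 100uM IBMX and 25uM Ro-20-1724 for 0.5hr at room temperature. cAMP was measured by HTRF competition, 1hr.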
# [18] = target: D(2) dopamine receptor (Homo sapiens) (UniProt P14416); assay: Dopamine D2 receptor (DRD2) small molecule antagonists, cell-based qHTS assay (AID 1963595; active = well fitted inhibition curve with a large enough effect in the signal ratio in the repeat runs, with a control signal flat; the % refers to the signal ratio)
# Outline: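 Antagonist mode in DRD2-HEK293 cells: after compound addition with 0.1 mM Ro20-1724, cells received quinpirole (12 nM) and NKH477 (200 nM) for 30 min at room temperature; HTRF cAMP read after 1 h detection.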
# Muscarinic acetylcholine receptor M1 (Homo sapiens), sequence (P11229 whole entry, looked up): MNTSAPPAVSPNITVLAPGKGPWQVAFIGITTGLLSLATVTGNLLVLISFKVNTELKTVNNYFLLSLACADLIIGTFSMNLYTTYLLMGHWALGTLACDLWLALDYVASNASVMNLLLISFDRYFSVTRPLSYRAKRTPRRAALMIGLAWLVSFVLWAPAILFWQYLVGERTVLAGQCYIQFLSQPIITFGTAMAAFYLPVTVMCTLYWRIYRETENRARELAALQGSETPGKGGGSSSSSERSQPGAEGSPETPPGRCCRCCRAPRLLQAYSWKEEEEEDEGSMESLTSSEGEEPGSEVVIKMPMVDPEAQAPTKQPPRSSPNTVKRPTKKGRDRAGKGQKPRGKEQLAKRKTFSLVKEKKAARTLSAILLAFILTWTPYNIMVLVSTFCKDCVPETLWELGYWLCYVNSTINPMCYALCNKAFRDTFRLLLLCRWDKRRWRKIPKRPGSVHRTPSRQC
# Beta-2 adrenergic receptor (Homo sapiens), sequence (P07550 whole entry, looked up): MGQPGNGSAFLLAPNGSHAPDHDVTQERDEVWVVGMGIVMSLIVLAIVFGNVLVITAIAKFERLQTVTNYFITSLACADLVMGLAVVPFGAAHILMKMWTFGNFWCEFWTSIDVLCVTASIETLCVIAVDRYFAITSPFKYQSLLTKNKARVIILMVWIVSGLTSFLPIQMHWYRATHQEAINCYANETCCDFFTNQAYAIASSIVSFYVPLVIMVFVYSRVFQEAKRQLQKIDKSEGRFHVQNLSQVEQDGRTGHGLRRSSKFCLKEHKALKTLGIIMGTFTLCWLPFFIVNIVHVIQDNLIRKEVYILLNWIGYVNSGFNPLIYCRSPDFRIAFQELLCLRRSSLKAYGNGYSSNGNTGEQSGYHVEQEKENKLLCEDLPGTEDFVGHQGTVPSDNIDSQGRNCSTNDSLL
# D(2) dopamine receptor (Homo sapiens), sequence (P14416 whole entry, looked up): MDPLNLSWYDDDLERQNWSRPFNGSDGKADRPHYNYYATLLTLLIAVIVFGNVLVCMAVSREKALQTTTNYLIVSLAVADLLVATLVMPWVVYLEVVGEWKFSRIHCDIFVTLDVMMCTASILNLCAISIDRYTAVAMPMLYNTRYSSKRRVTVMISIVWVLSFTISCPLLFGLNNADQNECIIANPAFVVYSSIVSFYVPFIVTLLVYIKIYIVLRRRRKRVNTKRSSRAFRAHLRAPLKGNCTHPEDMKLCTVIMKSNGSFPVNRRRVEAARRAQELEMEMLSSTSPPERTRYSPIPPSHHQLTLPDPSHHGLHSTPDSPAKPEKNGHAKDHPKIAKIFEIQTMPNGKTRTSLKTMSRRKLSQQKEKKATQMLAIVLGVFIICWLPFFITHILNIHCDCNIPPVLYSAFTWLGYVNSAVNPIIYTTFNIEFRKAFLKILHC
# 5-hydroxytryptamine receptor 2A (Homo sapiens), sequence (P28223 whole entry, looked up): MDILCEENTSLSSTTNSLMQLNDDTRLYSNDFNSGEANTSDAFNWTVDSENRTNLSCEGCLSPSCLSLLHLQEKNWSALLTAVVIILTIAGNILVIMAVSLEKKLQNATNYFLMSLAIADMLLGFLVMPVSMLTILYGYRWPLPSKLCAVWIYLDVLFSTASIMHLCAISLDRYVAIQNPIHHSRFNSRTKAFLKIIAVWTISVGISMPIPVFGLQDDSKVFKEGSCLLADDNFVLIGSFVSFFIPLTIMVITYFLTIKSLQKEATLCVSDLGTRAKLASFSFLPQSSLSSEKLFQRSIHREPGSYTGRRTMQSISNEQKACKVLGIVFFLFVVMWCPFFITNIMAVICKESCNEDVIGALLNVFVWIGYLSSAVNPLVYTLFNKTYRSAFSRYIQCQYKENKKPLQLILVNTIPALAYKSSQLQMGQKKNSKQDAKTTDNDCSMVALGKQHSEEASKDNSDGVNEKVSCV
# KiSS-1 receptor (Homo sapiens), sequence (Q969F8 whole entry, looked up): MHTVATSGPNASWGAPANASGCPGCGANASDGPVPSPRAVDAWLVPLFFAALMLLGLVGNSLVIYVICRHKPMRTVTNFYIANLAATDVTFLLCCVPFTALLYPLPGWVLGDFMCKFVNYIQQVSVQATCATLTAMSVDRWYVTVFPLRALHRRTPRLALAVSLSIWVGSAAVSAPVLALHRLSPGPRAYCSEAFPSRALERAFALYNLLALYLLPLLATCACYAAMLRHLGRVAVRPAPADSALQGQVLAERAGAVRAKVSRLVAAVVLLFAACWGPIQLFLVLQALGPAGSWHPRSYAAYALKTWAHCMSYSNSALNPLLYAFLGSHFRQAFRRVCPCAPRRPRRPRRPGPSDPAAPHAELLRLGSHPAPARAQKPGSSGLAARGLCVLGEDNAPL
# Gonadotropin-releasing hormone receptor (Homo sapiens), sequence (P30968 whole entry, looked up): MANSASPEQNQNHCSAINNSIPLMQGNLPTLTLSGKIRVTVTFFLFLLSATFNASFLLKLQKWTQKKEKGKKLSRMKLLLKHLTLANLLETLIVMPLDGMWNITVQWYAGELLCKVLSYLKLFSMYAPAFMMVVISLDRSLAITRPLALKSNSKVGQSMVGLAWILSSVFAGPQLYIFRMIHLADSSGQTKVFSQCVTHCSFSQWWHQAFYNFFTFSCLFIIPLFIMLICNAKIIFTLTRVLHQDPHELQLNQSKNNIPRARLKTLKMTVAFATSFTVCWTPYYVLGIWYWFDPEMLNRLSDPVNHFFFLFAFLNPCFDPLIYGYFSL
SMILES,Potency [1],Potency [2],Potency [3],Potency [4],Potency [5],Potency [6],Potency [7],Potency [8],Potency [9],Potency [10],Potency [11],Potency [12],Potency [13],Potency [14],Potency [15],Potency [16],Potency [17],Potency [18]
C[N+](C)=CCl,inactive,inactive,inactive,inactive,inactive,inactive,inactive,inactive,inactive,inactive,inactive,inactive,inactive,inactive,inactive,–,–,–
CCCN,inactive,inactive,inactive,inactive,inactive,inactive,inactive,inactive,inactive,–,inactive,inactive,–,inactive,inactive,inactive,inactive,inactive
Nc1cc2c3c(c1)C(c1ccccc1)=N[C@@H](NC(=O)c1cccnc1)C(=O)N3CC2,inactive,inactive,inactive,inactive,inactive,inactive,inactive,inactive,–,inactive,inactive,inactive,–,inactive,inactive,inactive,inactive,inactive
Clc1ccc(C(OCCN2CCCCC2)c2ccccc2)cc1 (configuration not stated),inactive,inactive,inactive,inactive,inactive,inactive,inactive,inactive,–,inactive,460 nM (active),–,inactive,inactive,inactive,inactive,inactive,–
Nc1ccc([N+](=O)[O-])cc1[N+](=O)[O-],inactive,inactive,inactive,inactive,inactive,inactive,inactive,inactive,–,inactive,inactive,inactive,inactive,inactive,–,inactive,–,inactive
